The sample as a whole holds a higher share of hits than the screen did.
12-LOX inh: inhibitors of human 12S-lipoxygenase ALOX12; P18054; purified 12hLO, xylenol orange hydroperoxide absorbance; Potency, µM (highest dose often 108 µM), for inactives: top-dose activity change, negative = inhibition, actives largely listed as inhibitors; 580,000 compounds, 1.1% hits; further: potency means the concentration at half of the fitted maximal effect
Target sequence (P18054 whole entry, looked up): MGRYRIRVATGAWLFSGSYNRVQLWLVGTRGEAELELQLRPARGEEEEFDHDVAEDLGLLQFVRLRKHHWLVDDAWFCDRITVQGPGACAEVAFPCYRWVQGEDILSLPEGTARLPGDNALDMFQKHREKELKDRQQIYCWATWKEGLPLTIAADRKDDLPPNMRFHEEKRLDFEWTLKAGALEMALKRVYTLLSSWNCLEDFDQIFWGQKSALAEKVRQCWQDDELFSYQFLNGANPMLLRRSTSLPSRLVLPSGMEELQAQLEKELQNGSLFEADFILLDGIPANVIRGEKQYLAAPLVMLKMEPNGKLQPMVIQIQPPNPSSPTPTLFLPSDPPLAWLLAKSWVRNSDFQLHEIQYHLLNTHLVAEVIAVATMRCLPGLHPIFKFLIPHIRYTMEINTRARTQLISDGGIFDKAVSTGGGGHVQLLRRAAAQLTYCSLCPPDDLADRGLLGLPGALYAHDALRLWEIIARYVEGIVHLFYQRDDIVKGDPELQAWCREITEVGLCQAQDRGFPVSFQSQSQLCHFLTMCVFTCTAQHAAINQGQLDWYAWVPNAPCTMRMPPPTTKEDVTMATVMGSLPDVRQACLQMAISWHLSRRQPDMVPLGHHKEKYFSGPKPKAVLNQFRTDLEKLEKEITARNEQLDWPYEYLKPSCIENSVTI
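Purified human 12hLO (150 nM final) in 25 mM Hepes, 0.01% Triton X-100, pH 7.0 was preincubated 15 min at room temperature with compound. Then 40 uM arachidonic acid was added, 30 min. Hydroperoxide was read by Fe-XO absorbance ratio 573/405 nm.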
IL-1B inflam inh: inflammasome signaling inhibition, IL-1 beta readout; THP-1 LPS/ATP IL-1B secretion, AlphaLISA, 16 h; active compounds read low; activity change, % at 57.5 µM; 360,000 compounds, 4.7% hits; in the data active means activity change below about -50%; inconclusive means mostly about -30% to -49%
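Secreted IL-1B measured by AlphaLISA bead assay after 16 h compound exposure of THP-1 cells; compounds (final up to 57.5 uM) added 1 h before LPS (250 ng/mL) and ATP (1.25 mM) stimulation; lower signal means less secretion.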
TDP1 cell noCPT: qHTS for Inhibitors of human tyrosyl-DNA phosphodiesterase 1 (TDP1): qHTS in cells in absence of CPT; DT40 Tdp1-/- hTDP1 cells, no CPT, ATP luminescence, 48 h; Potency, µM (doses to about 46.2 µM), for inactives: top-dose activity change, negative = growth inhibition, most hits filed as inhibitors; 420,000 compounds, 15% hits; further: potency means the concentration at half of the fitted maximal effect; nearly all actives have a fitted effect of over 55% in size
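No-CPT arm: Tdp1-/-;hTDP1 DT40 cells (400/well) plus compounds, incubated ≥48 hr at 37 °C. Readout CellTiter-Glo luminescence.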
HT1080-NT tox: kills 2HG-producing HT-1080-NT fibrosarcoma cells | HT-1080-NT fibrosarcoma viability, CellTiter-Glo ATP luminescence, 48 h | Potency, µM (top dose mostly 46.1 µM), inactives show top-dose activity, negative = less viability, hits mostly cytotoxic | 360,000 compounds, 1.6% hits | AID 686970;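 further: NT is the 2HG producing partner of a matched IDH1 knockdown line; potency means the concentration at half of the fitted maximal effect; 0% = DMSO-treated cells and -100% = media-only wells without cells; nearly all actives have a fitted effect of over 55% in size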
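Fibrosarcoma NT cells, 750 per well in 5% FBS RPMI, were exposed to compound for 48 hours. Viability: CellTiter-Glo luminescence.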
DT40 TDP1 CPT: growth inhibition of DT40 Tdp1-/-;hTDP1 cells with camptothecin (screen for TDP1 inhibitors); chicken DT40 Tdp1-/-;hTDP1 cells + 20 nM CPT, ATP luminescence, 48 h; Potency, µM (highest dose often 46.2 µM), for inactives: top-dose activity change, negative = growth inhibition, actives largely listed as inhibitors; 420,000 compounds, 12% hits; AID 686979; further: potency means the concentration at half of the fitted maximal effect; nearly all actives have a fitted effect of over 55% in size
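Chicken DT40 Tdp1-/- cells complemented with human TDP1, 400 cells/well, exposed to compounds plus 20 nM camptothecin for at least 48 h at 37 C; viability read as ATP content by CellTiter-Glo luminescence.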
HT1080 IDH1KD tx: kills HT-1080 cells with IDH1 knockdown; HT-1080 IDH1 knockdown viability, ATP luminescence, 48 h; Potency, µM (highest dose often 46.1 µM), for the others: at the highest dose activity, negative = toxicity, actives largely listed as cytotoxic; 360,000 compounds, 2% hits; AID 686971;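 further: potency means the concentration at half of the fitted maximal effect; 0% = DMSO wells and -100% = cell-free medium wells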
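IDH1KD HT-1080 cells, 750/well, RPMI + 5% FBS; compound pinned after 2 h settling; 48 h, 37 °C; CellTiter-Glo luminescence; % activity normalised to DMSO and no-cell wells; curves fitted, classed by r2 and efficacy.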
* hit, by the source's call; i = inactive; ? = inconclusive; nt = no result shown; [ ] = dose if it differs, or a comment. Unless noted, the call rests on the fitted dose curve; in most records, active means well fitted curve in the direction sought with a large enough effect; inconclusive means small, poorly fitted or top-dose-only effect, or another doubt; inactive means no such curve, though single readings can be large; an effect the other way counts as inactive or inconclusive. Unless noted, on the % scale 0 is the no-effect control and ±100 the full control effect.

SMILES	12-LOX inh	IL-1B inflam inh	TDP1 cell noCPT	HT1080-NT tox	DT40 TDP1 CPT	HT1080 IDH1KD tx
Cc1cc(=O)oc2cc(NC(=O)Cc3ccccc3Cl)ccc12	-14.4%	nt	nt	nt	nt	nt
CCc1ccc(Nc2nc(N3CCOCC3)nc(N3CCOCC3)n2)cc1	?	?	?	-0.5%	?	3.5%
O=[N+]([O-])c1ccc(N/N=C2/CCCCC2c2ccccn2)cc1 (configuration not stated)	?	-13.8	-25.0%	14.3%	-26.8%	0.92µM*
C#CCNC(=O)c1csc([C@@H]2O[C@H](CO)[C@@H](O)[C@H]2O)n1	-2.1%	13.2	?	8.7%	16.4µM*	?
CCN(CC)C(=O)CSc1nnc(-c2cc3ccccc3cc2O)n1CC	?	9.0	9.2µM*	-23.2%	0.92µM*	-19.6%
CCC1=C(C(=O)OC)C(c2ccc(OC)cc2OC)N2C(CC(=O)N3CCOCC3)=CSC2=N1 (configuration not stated)	4.2%	nt	nt	nt	nt	nt
CCN1CCN(C(C)CNC(=O)NCc2csc(C)n2)CC1 (configuration not stated)	2.0%	nt	nt	nt	nt	nt
CC(=O)c1cccc(NC(=O)N2CCCCCC2)c1	9.6%	7.7	-0.8%	7.4%	5.9%	3.0%
O=C(CCC1CCCN(Cc2cccc(Cl)c2)C1)NCc1ccccc1F (configuration not stated)	-14.5%	0.0	?	28.2%	20.6µM*	1.6%
COc1cccc(CC(O)CC2c3c(cc4c(c3OC)OCO4)CCN2C)c1 (configuration not stated)	?	0.0	14.6µM*	-28.3%	20.6µM*	-18.9%
O=C(CSc1nnc(-c2ccncc2)n1C1CC1)c1cc2ccccc2o1	-15.6%	nt	nt	nt	nt	nt
O=C(CN(C1CC1)S(=O)(=O)c1ccc(S(=O)(=O)NC2CCCCC2)cc1)Nc1ccccc1	0.9%	-12.5	?	?	?	-36.8%
Cc1oc(-c2cccs2)nc1CC(=O)Nc1ccccc1O	-24.3%	nt	nt	nt	nt	nt
COc1cc(C(=O)NC(C)Cn2cccn2)cc(Cl)c1OC (configuration not stated)	52.4%	nt	nt	nt	nt	nt
Cc1nc2c3cc(F)ccc3n(CCN3CCCCC3)c2s1	0.1%	?	7.31µM*	20.6µM*	6.51µM*	?
O=C(CSc1ccc2nnc(-c3cccc(F)c3)n2n1)NCC1CCCO1 (configuration not stated)	3.55µM*	11.4	-18.6%	9.5%	2.6%	1.8%
CC1(C(=O)NCc2ccccc2)Cc2c(-c3ccccc3)ccnc2O1 (configuration not stated)	-1.1%	0.0	4.11µM*	?	?	?
CCn1c(O)c(C=NCc2ccccc2)sc1=S	35.2%	-20.7	?	-1.0%	-24.6%	-0.4%
O=C(NC1CCCc2c1cnn2-c1cc(F)cc(F)c1)c1ccccn1 (configuration not stated)	i	-16.1	-21.0%	-7.9%	?	-17.5%
O=c1cc(-c2ccccc2O)oc2c(O)c(O)ccc12	nt	nt	29.9µM*	nt	23.7µM*	nt
O=C(NCc1ccccc1)C1CCCN(C(=O)NCc2ccccc2)C1 (configuration not stated)	1.6%	2.4	4.4%	1.6%	1.46µM*	7.5%
O=C1CCN(C(=O)CCCc2ccccc2)CCCCCCN1	54.7%	nt	nt	nt	nt	nt
COC(=O)N1CCn2c(nnc2-c2ccccc2)C1	27.9%[176 µM]	nt	nt	nt	nt	nt
CC(=O)C1=C(O)C(=O)N(c2ccc(Br)cc2)C1c1ccc(Br)cc1 (configuration not stated)	7.94µM*	47.8	7.2%	?	1.4%	-22.2%
COC(=O)C1=C(C)N(Cc2ccccc2C(F)(F)F)C(=NCc2ccc3c(c2)OCO3)NC1c1cccc(C(F)(F)F)c1 (configuration not stated)	-13.9%	nt	nt	nt	nt	nt
O=C(O)c1ccc2c(c1)S(=O)(=O)c1ccccc1C2=O	nt	8.5	-3.7%	1.0%	4.4%	-0.9%
CCOc1ccc(NC(=O)N2CC(C(=O)N(C)C)C3(CCOCC3)C2)cc1 (configuration not stated)	46.7%	nt	nt	nt	nt	nt

Compound activity as filed in PubChem BioAssay.
